# Results as given in article PMC5892938, “SARNAclust: Semi-automatic detection of RNA protein binding motifs from immunoprecipitation data”.
# The full ranking holds about 11,000 sequences; the median of “log2 fold change” is about 0.00022, and the highest 2% start at about 0.34. The list shows a part of the results.
# Target: GST-SBP-SLBP (stem-loop binding protein) (Homo sapiens, UniProt Q14493 1-270)
# Test: targeted RNA Bind-n-Seq; RBNS binding buffer: 25 mM Tris pH 7.5, 150 mM KCl, 3 mM MgCl2, 0.1% Tween, 0.5 mg/mL BSA, 1 mM DTT; 27 nM protein, 750 pM RNA pool; temperature not stated; high values mean tight binding
# Conditions: protein: recombinant; tags: N-terminal GST and SBP (pGEX6P1-SBP); structured_RNA
# In short: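 A designed RNA oligo pool, transcribed with T7, was present at 750 pM and incubated in RBNS binding buffer with 27 nM of GST-SBP-tagged protein that had been expressed in Rosetta(DE3) pLysS E. coli and purified with glutathione. After reverse transcription with a 10-nucleotide barcoded primer and PCR, the bound RNA was sequenced as 200-cycle paired-end reads on a MiSeq. Each sequence's binding signal is the DEseq binary-logarithm fold change in read counts, computed after joining reads with FLASH, aligning with HISAT2 and collapsing by barcode.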
row,Sequence,binding signal [log2 fold change]
1,GGUCACGUCUCAAUCAACUCAUACGAGGGGGGGAAAACCCCUUUACCCUCAAUAUCAACAGCUCGCAGUCAAG,0.313 ± 0.436
2,GGUCACGUCUCAAUCAACUCAUACGAGGGGGGGAAAACCCCUUUACCCUCAAAUUCAACAGCUCGCAGUCAAG,0.598 ± 0.45
3,GGUCACGUCUCAAUCAACUCGCAAGAGGGGGGGAAAACCCCUUUACCCUCACAAUCAACAGCUCGCAGUCAAG,0.536 ± 0.414
4,GGUCACGUCUCAAUCAACUCAUAAGAGGGGGGGAAAACCCCUUUACCCUCACACUCAACAGCUCGCAGUCAAG,0.455 ± 0.444
5,GGUCACGUCUCAAUCAACUCACAAGAGGGGGGGAAAACCCCUUUACCCUCGUCCUCAACAGCUCGCAGUCAAG,0.385 ± 0.429
6,GGUCACGUCUCAAUCAACUCACAAGAGGGGGGGAAAACCCCUUUACCCUCACUCUCAACAGCUCGCAGUCAAG,0.304 ± 0.385
7,GGUCACGUCUCAAUCAACUCAUCCUCAGGAGUUUGCUCCUGCAUAUUCAACAGCUCGCAGUCAAG,0.313 ± 0.205
8,GGUCACGUCUCAAUCAACUCAUCCGCAGGAGUUUCCUCCUGGUAUUUCAACAGCUCGCAGUCAAG,0.483 ± 0.25
9,GGUCACGUCUCAAUCAACUCAGUCCCAGGAGUUUCCUCCUGUAAAUUCAACAGCUCGCAGUCAAG,0.371 ± 0.28
10,GGUCACGUCUCAAUCAACUCAGUCCCAGGAGUUUUCUCCUGCUAAUUCAACAGCUCGCAGUCAAG,0.335 ± 0.235
11,GGUCACGUCUCAAUCAACUCAUCUCCAGGAGUUUCCUCCUGCUUUUUCAACAGCUCGCAGUCAAG,0.328 ± 0.198
12,GGUCACGUCUCAAUCAACUCAGUCUCAGGAGUUUCCUCCUGCUAUUUCAACAGCUCGCAGUCAAG,0.343 ± 0.24
13,GGUCACGUCUCAAUCAACUCAAUCUCAGGAGUUUUCUCCUGCUAUUUCAACAGCUCGCAGUCAAG,0.339 ± 0.222
14,GGUCACGUCUCAAUCAACUCAUCCCCAGGAGUUUGCUCCUGCAUUCUCAACAGCUCGCAGUCAAG,0.306 ± 0.225
15,GGUCACGUCUCAAUCAACUCAAUCCCAGGAGUUUCCUCCUGUUUUUUCAACAGCUCGCAGUCAAG,0.312 ± 0.215
16,GGUCACGUCUCAAUCAACUCUUUCUCAGGAGUUUCCUCCUGCAUUUUCAACAGCUCGCAGUCAAG,0.312 ± 0.164
17,GGUCACGUCUCAAUCAACUCAUCCUCAGGAGUUUCCUCCUGCAAACUCAACAGCUCGCAGUCAAG,0.314 ± 0.204
18,GGUCACGUCUCAAUCAACUCAAUCCCAGGAGUUUGCUCCUGCAUAUUCAACAGCUCGCAGUCAAG,0.355 ± 0.208
19,GGUCACGUCUCAAUCAACUCUUAAGAGGGGGGGAAAACCCCUUUACCCUCAACGUCAACAGCUCGCAGUCAAG,0.385 ± 0.451
20,GGUCACGUCUCAAUCAACUCUUAAGAGGGGGGGAAAACCCCUUUACCCUCAAAAUCAACAGCUCGCAGUCAAG,0.666 ± 0.398
21,GGUCACGUCUCAAUCAACUCUUAAGAGGGGGGGAAAACCCCUUUACCCUCGCCAUCAACAGCUCGCAGUCAAG,0.455 ± 0.394
22,GGUCACGUCUCAAUCAACUCUUCUUCCAGGGAAAUCCCUGGCAAACUCAACAGCUCGCAGUCAAG,0.309 ± 0.268
23,GGUCACGUCUCAAUCAACUCUUCUUCCAGGGAAAUCCCUGGUAAUUUCAACAGCUCGCAGUCAAG,0.413 ± 0.238

row,Sequence,binding signal [log2 fold change]
1,GGUCACGUCUCAAUCAACUCAAUCCCCAGGGAAAUCCCUGGUAAAUUCAACAGCUCGCAGUCAAG,0.453 ± 0.315
2,GGUCACGUCUCAAUCAACUCAUCCCCCAGGGAAAUCCCUGGUUAAUUCAACAGCUCGCAGUCAAG,0.368 ± 0.293
3,GGUCACGUCUCAAUCAACUCAUCGCCCAGGGAAAGCCCUGGUUAAUUCAACAGCUCGCAGUCAAG,0.329 ± 0.337
4,GGUCACGUCUCAAUCAACUCUUCUCCCAGGGAAAGCCCUGGUAAACUCAACAGCUCGCAGUCAAG,0.33 ± 0.26
5,GGUCACGUCUCAAUCAACUCAACUCCCAGGGAAACCCCUGGUAAAUUCAACAGCUCGCAGUCAAG,0.307 ± 0.342
6,GGUCACGUCUCAAUCAACUCUUCUCCCAGGGAAAUCCCUGGUAUACUCAACAGCUCGCAGUCAAG,0.329 ± 0.25
7,GGUCACGUCUCAAUCAACUCUUCUCCCAGGGAAAUCCCUGGUAAACUCAACAGCUCGCAGUCAAG,0.359 ± 0.267
8,GGUCACGUCUCAAUCAACUCAAUCUCCAGGGAAAUCCCUGGCUAAUUCAACAGCUCGCAGUCAAG,0.315 ± 0.249
9,GGUCACGUCUCAAUCAACUCAAUCUCCAGGGAAAUCCCUGGUUAAUUCAACAGCUCGCAGUCAAG,0.348 ± 0.266
10,GGUCACGUCUCAAUCAACUCAUUAGAGGGGGGGAAAACCCCUUUACCCUCAUCAUCAACAGCUCGCAGUCAAG,0.333 ± 0.443
11,GGUCACGUCUCAAUCAACUCCUCAGAGGGGGGGAAAACCCCUUUACCCUCAUUAUCAACAGCUCGCAGUCAAG,0.4 ± 0.421
12,GGUCACGUCUCAAUCAACUCUAAAGAGGGGGGGAAAACCCCUUUACCCUCAUCAUCAACAGCUCGCAGUCAAG,0.394 ± 0.392
13,GGUCACGUCUCAAUCAACUCUAUAGAGGGGGGGAAAACCCCUUUACCCUCAUCAUCAACAGCUCGCAGUCAAG,0.306 ± 0.416
14,GGUCACGUCUCAAUCAACUCUCAAGAGGGGGGGAAAACCCCUUUACCCUCAUUAUCAACAGCUCGCAGUCAAG,0.622 ± 0.45
15,GGUCACGUCUCAAUCAACUCCUCAGAGGGGGGGAAAACCCCUUUACCCUCCUUAUCAACAGCUCGCAGUCAAG,0.431 ± 0.416
16,GGUCACGUCUCAAUCAACUCUAAAGAGGGGGGGAAAACCCCUUUACCCUCCUACUCAACAGCUCGCAGUCAAG,0.315 ± 0.441
17,GGUCACGUCUCAAUCAACUCACUAGAGGGGGGGAAAACCCCUUUACCCUCAUUAUCAACAGCUCGCAGUCAAG,0.408 ± 0.406
18,GGUCACGUCUCAAUCAACUCACUAGAGGGGGGGAAAACCCCUUUACCCUCAUCGUCAACAGCUCGCAGUCAAG,0.311 ± 0.421
19,GGUCACGUCUCAAUCAACUCCUCAGAGGGGGGGAAAACCCCUUUACCCUCCCAUUCAACAGCUCGCAGUCAAG,0.356 ± 0.426
20,GGUCACGUCUCAAUCAACUCCCCAGAGGGGGGGAAAACCCCUUUACCCUCAAAUUCAACAGCUCGCAGUCAAG,0.402 ± 0.428
21,GGUCACGUCUCAAUCAACUCUCUAGAGGGGGGGAAAACCCCUUUACCCUCCCAUUCAACAGCUCGCAGUCAAG,0.325 ± 0.44
22,GGUCACGUCUCAAUCAACUCCACGGAGGGGGGGAAAACCCCUUUACCCUCAAAUUCAACAGCUCGCAGUCAAG,0.543 ± 0.46
